{"source": "paper PMC4336329", "about": "(PLoS ONE, 2015)", "note": "The whole screen tested about 310,000 compounds, of which about 14,000 (4.5%) showed an effect of 50% or more. Effects have a minus sign here. Only a selection was taken, and strong results are over-represented in it overall.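 Also: peak tail current of the secondary pulse compared with the same well before compound.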", "data": [{"target": "human ether-à-go-go-related gene (hERG) potassium channel (human, UniProt Q12809)", "sequence (Q12809 whole entry, looked up)": "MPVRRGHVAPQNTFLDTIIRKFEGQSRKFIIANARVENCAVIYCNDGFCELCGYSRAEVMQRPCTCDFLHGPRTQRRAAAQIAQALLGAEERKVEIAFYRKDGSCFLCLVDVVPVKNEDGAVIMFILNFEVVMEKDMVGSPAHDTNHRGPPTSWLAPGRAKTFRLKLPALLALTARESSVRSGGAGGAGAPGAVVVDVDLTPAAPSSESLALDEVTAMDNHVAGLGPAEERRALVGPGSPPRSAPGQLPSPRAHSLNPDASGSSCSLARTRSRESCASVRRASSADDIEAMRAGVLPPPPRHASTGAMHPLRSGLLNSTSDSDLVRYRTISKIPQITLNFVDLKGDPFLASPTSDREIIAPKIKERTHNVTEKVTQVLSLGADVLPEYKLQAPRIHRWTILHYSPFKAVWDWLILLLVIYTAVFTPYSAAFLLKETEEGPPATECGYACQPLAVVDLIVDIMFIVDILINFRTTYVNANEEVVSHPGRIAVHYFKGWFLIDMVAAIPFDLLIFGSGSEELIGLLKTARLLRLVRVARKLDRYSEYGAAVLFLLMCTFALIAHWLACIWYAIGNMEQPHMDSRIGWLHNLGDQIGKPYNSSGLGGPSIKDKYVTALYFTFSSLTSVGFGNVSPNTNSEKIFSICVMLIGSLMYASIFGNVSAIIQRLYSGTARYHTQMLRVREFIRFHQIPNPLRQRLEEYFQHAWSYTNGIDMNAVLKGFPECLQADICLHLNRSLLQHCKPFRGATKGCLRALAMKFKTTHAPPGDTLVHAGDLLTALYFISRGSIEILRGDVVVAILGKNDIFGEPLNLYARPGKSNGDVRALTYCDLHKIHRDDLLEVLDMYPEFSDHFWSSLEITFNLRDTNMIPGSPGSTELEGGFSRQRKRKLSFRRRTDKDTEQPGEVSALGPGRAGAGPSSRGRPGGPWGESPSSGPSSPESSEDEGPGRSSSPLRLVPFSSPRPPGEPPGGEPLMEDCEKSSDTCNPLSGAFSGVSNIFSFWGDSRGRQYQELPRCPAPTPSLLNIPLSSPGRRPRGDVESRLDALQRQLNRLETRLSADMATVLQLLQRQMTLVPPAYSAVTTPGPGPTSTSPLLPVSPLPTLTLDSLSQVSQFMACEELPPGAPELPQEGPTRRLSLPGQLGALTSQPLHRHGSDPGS", "assay": "primary screen, population patch clamp on CHO cells stably expressing hERG; higher = less effect of the substance", "units": {"hERG current change (%, negative = inhibition) at 10uM": "%"}, "values": [{"compound": "COc1ccc(C(=O)CC(=O)C(=O)Nc2cccc(C(C)=O)c2)cc1", "hERG current change (%, negative = inhibition) at 10uM": 29.9}, {"compound": "COc1cc(NC(=O)CSc2nnc3c(C)cc4c(C)ccc(C)c4n23)c(C(=O)O)cc1OC", "hERG current change (%, negative = inhibition) at 10uM": 27.1}, {"compound": "COc1ccc(-c2cc(C)no2)cc1S(=O)(=O)NCc1cccc(C)c1", "hERG current change (%, negative = inhibition) at 10uM": -41.5}, {"compound": "COc1ccc(/C=C/C(=O)c2ccc(O)cc2)cc1CN1CCOCC1", "hERG current change (%, negative = inhibition) at 10uM": -11.3}, {"compound": "O=C(c1cc(COc2ccc(F)cc2F)on1)N1CCN(C2CCCC2)C(=O)C1", "hERG current change (%, negative = inhibition) at 10uM": -25.8}, {"compound": "C/C(Cn1nc([N+](=O)[O-])cc1C)=N\\NC(=O)COc1c(Cl)cc(Cl)cc1Cl", "hERG current change (%, negative = inhibition) at 10uM": -68}, {"compound": "COc1ccc(NC(=O)CN2CCN(S(=O)(=O)c3ccc(F)cc3)CC2)cc1Cl", "hERG current change (%, negative = inhibition) at 10uM": -1.67}, {"compound": "CCOC(=O)c1c(C)[nH]c(C(=O)OCC(=O)Nc2ccc(Cl)cn2)c1C", "hERG current change (%, negative = inhibition) at 10uM": 6.52}, {"compound": "CC(=O)N1CCN(c2nc(CC(C)C)c3c(c2C#N)CCC3)CC1", "hERG current change (%, negative = inhibition) at 10uM": -9.82}, {"compound": "CCc1[nH]c(=S)c(C#N)c2c1CCCC2", "hERG current change (%, negative = inhibition) at 10uM": 14.9}, {"compound": "COc1cccc(NC(=O)CSc2nc(C3CC3)nc3ccccc23)c1", "hERG current change (%, negative = inhibition) at 10uM": 4.75}, {"compound": "c1ccc(COc2ccc(OCCn3cncn3)cc2)cc1", "hERG current change (%, negative = inhibition) at 10uM": 4.65}, {"compound": "CCN(CCCNC(=O)C1CCN(C(=O)c2cc3sccc3n2C)CC1)Cc1ccccc1", "hERG current change (%, negative = inhibition) at 10uM": -38.4}, {"compound": "COc1ccc(C(=O)Nc2ccnn2C2CCN(C(=O)c3cnsn3)CC2)cc1", "hERG current change (%, negative = inhibition) at 10uM": -11.5}, {"compound": "O=C(O)CN1C(=O)/C(=C/c2ccccc2Br)Oc2ccccc21", "hERG current change (%, negative = inhibition) at 10uM": 4.16}, {"compound": "CCCC(=O)N1CCN(c2nc(CC(C)C)c3c(c2C#N)CCC3)CC1", "hERG current change (%, negative = inhibition) at 10uM": -53}, {"compound": "CN(C)CCCN(C(=O)C1COc2ccccc2O1)c1nc2cc3c(cc2s1)OCO3.Cl", "note": "(stereo not drawn)", "hERG current change (%, negative = inhibition) at 10uM": -64.4}, {"compound": "COc1ccc(Nc2nc(-c3sc(N)nc3C)cs2)cc1", "hERG current change (%, negative = inhibition) at 10uM": 8.32}, {"compound": "CCCSc1cc(=O)n(-c2ccccc2)nc1C(=O)O", "hERG current change (%, negative = inhibition) at 10uM": 15.7}, {"compound": "COc1ccccc1C(=O)N/N=C/C(C)=C/c1ccccc1", "hERG current change (%, negative = inhibition) at 10uM": -73.8}, {"compound": "CCn1c(CCNC(=O)c2ccc(OC)cc2)nnc1SCc1ccc(Cl)cc1Cl", "hERG current change (%, negative = inhibition) at 10uM": -65.6}, {"compound": "CCN1CCN(Cc2cc(Br)cc(Br)c2O)CC1", "hERG current change (%, negative = inhibition) at 10uM": -50.6}, {"compound": "CC1Cc2nc(SCC(=O)N3CCCC3)n(C)c(=O)c2S1", "note": "(stereo not drawn)", "hERG current change (%, negative = inhibition) at 10uM": -7.79}, {"compound": "COC(=O)c1c(C(=O)OC)n(CCCN)c2ccc(C)cc12.Cl", "hERG current change (%, negative = inhibition) at 10uM": -77}, {"compound": "CS(=O)(=O)Nc1ccc(C2=NN(C(=O)c3ccco3)C(c3ccccc3F)C2)cc1", "note": "(stereo not drawn)", "hERG current change (%, negative = inhibition) at 10uM": -78.2}, {"compound": "Cc1cc(C)nc(NC2=NCCN2C(=O)NC2CCCCC2)n1", "hERG current change (%, negative = inhibition) at 10uM": -17.7}, {"compound": "Cc1cc(N2CCC(C(=O)NC3CC3)CC2)nc(-c2ccccc2)n1", "hERG current change (%, negative = inhibition) at 10uM": -46}, {"compound": "COc1ccc(/C=C/C(=O)NC2CCN(Cc3ccccc3)CC2)cc1OC", "hERG current change (%, negative = inhibition) at 10uM": -29}, {"compound": "Cc1nc2sc(C(=O)O)c(N)c2c2c1COC(C)(C)C2", "hERG current change (%, negative = inhibition) at 10uM": 9.19}, {"compound": "Brc1c(-c2ccccc2)nc2n1Cc1ccccc1-2", "hERG current change (%, negative = inhibition) at 10uM": 21.8}, {"compound": "CCN1C(Nc2ccccc2)=NC[C@@H]1CC(C)C", "hERG current change (%, negative = inhibition) at 10uM": 3.75}, {"compound": "CC(=O)c1cccc(N(C(=O)CNC(=O)c2ccco2)C(C(=O)NC2CCCC2)c2ccc(C)o2)c1", "note": "(stereo not drawn)", "hERG current change (%, negative = inhibition) at 10uM": 6.93}, {"compound": "CN(C)S(=O)(=O)c1ccc(N2CCCC2)c(C(=O)Nc2ccc(F)cc2F)c1", "hERG current change (%, negative = inhibition) at 10uM": -33.2}, {"compound": "C=CCNC(=O)C1CC(=O)N(c2ccc(OCC(=O)Nc3ccc(OC)cc3)cc2)C1", "note": "(stereo not drawn)", "hERG current change (%, negative = inhibition) at 10uM": -3.5}, {"compound": "CCN1CCN(Cc2cc(Br)cc(OC)c2O)CC1", "hERG current change (%, negative = inhibition) at 10uM": -20.4}, {"compound": "COc1ccc(C(=O)N/C(=C\\c2cn(C)c3ccccc23)C(=O)N2CCOCC2)cc1", "hERG current change (%, negative = inhibition) at 10uM": -10.9}, {"compound": "COCCN(CC1CCCN(C2Cc3ccccc3C2)C1)C(=O)CCSC", "note": "(stereo not drawn)", "hERG current change (%, negative = inhibition) at 10uM": -45.8}, {"compound": "CN1CCN(S(=O)(=O)c2ccc3c(c2)NC(=O)CS3)CC1", "hERG current change (%, negative = inhibition) at 10uM": 13.3}, {"compound": "CCOC(=O)c1cn2nc(N3CCCC3)ccc2n1", "hERG current change (%, negative = inhibition) at 10uM": 1.32}, {"compound": "O=C1N(Cc2cccc(Cl)c2)C[C@@H]2C[C@@H](c3ccccn3)N3CCC[C@@]123", "hERG current change (%, negative = inhibition) at 10uM": -18.5}, {"compound": "CCCC(=O)Nc1c2c(nc3ccccc13)N(c1ccccc1)CC2", "hERG current change (%, negative = inhibition) at 10uM": -1.55}, {"compound": "CC(=O)NCCC(=O)Nc1cc(S(=O)(=O)N2CCOCC2)ccc1Oc1ccccc1", "hERG current change (%, negative = inhibition) at 10uM": -8.45}, {"compound": "Cc1cc(S(=O)(=O)Nc2ccc(C(=O)NCC(c3ccco3)N3CCCCC3)cc2)ccc1F", "note": "(stereo not drawn)", "hERG current change (%, negative = inhibition) at 10uM": -41.2}, {"compound": "CCOc1cccc(C(=O)NC(=S)Nc2cccc(C)c2)c1", "hERG current change (%, negative = inhibition) at 10uM": 6.87}, {"compound": "CC(=O)OC[C@]1(OC(C)=O)C[C@@]23CC[C@H]4[C@@](C)(CCC[C@@]4(C)C(=O)O)[C@@H]2CC[C@@H]1C3", "hERG current change (%, negative = inhibition) at 10uM": 4.84}, {"compound": "COc1ccc(S(=O)(=O)N2CCN(C(=O)c3cc(-c4ccc(Br)cc4)n[nH]3)CC2)cc1OC", "hERG current change (%, negative = inhibition) at 10uM": -13.5}, {"compound": "Cc1ccc(-n2c(C)cc(/C=C3\\NC(=O)NC3=O)c2C)c(C)c1", "hERG current change (%, negative = inhibition) at 10uM": -5.9}, {"compound": "Cc1ccc(Cn2c(NS(=O)(=O)c3ccccc3)nc3ccccc32)cc1", "hERG current change (%, negative = inhibition) at 10uM": 21.3}, {"compound": "CC(C)n1cnnc1SCC(=O)Nc1cccc(S(=O)(=O)N(C)c2ccccc2)c1", "hERG current change (%, negative = inhibition) at 10uM": -12.4}, {"compound": "CC(C)(CN1CCCC1)NS(=O)(=O)c1ccc(Cl)cc1", "hERG current change (%, negative = inhibition) at 10uM": 29.6}, {"compound": "CNC(=O)N(O)C1N(/N=C/c2c(F)cccc2Cl)C(=S)SC1(C)C", "note": "(stereo not drawn)", "hERG current change (%, negative = inhibition) at 10uM": 18}]}]}
